For part of these data: Measured potencies and affinities stand elsewhere. This is one part of the list. Calls of active or inactive are those of the source.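 The calls were made as follows, unless noted: active = compounds whose fluorescence signal differed from control wells by over 3 SD, either direction, in both duplicate plates; inactive = the rest.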
Legend:
[1] = target: Short transient receptor potential channel 4 (Mus musculus) (UniProt Q9QUQ5); test: mouse TRPC4 membrane potential modulation by TRPC6 hits, confirmation, selectivity assay for TRPC6 inhibitor project, cell-based, second specificity screen, HEK293 TRPC4/mu-opioid (AID 2776); settings: HEK293 TRPC4/MOR, membrane potential dye fluorescence, at 10 µM, channel activated by saturating DAMGO dose; stronger effect = higher value
[2] = system: transient receptor potential cation channel C4 (TRPC4), mouse; test: mouse TRPC4 modulation by TRPC6 hits, confirmation, selectivity assay for TRPC6 inhibitor project, cell-based, HEK293 TRPC4/mu-opioid, membrane potential dye (AID 2777;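 active = rise or fall in signal beyond 3 SD of buffer-only wells in both replicate plates, either sign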;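 also: integrated kinetic ratio of fluorescence range over baseline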); settings: membrane potential fluorescence, at 10 µM
[3] = nonspecific membrane potential effects, parental HEK293, confirmation, counter-screen for TRPC6 inhibitor project, cell-based, second counter screen (AID 2779;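 active = membrane potential signal moving either way by over 3 SD of the maximum-effect control, in both duplicate plates, meaning non-specific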); settings: parental HEK293 membrane potential dye fluorescence; at 10 µM; maximal acetylcholine challenge after compound addition
[4] = target: Short transient receptor potential channel 6 (Mus musculus) (UniProt Q61143); test: mouse TRPC6 channel inhibitors, confirmation, HEK293 cells, membrane potential dye, duplicate (AID 488960;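 active = fluorescence ratio falls more than 5 SD below the full-stimulation control mean, in both duplicate runs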;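 as to inhibition: integrated fluorescence ratio of peak minus minimum over baseline after agonist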); settings: ACh-evoked depolarization, at 10 µM; stronger effect = higher value
[5] = system: TRPC4 beta (transient receptor potential cation channel C4), mouse; test: activators of mouse TRPC4 channel, confirmation, cell-based, Fluo4 calcium, HEK293 TRPC4beta/mu-opioid, duplicates, 10 µM (AID 2426;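 active = fluorescence ratio normalized to control raised more than 50% in primary screen plus both repeat runs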;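 also: percent rise of integrated ratio over buffer wells lacking compound which define 0%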); settings: Fluo4 calcium fluorescence, at 10 µM; stronger effect = higher value
[6] = system: transient receptor potential cation channel C4 beta (TRPC4), mouse; test: activators of mouse TRPC4 channel, confirmation, cell-based, second round, Fluo4, HEK293 TRPC4beta/mu-opioid, 1 µM (AID 2461;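 active = primary screen active and over 50% activation in each of two duplicate runs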); settings: Fluo4 calcium fluorescence, at 1 µM; stronger effect = higher value
[7] = system: TRPC4 (transient receptor potential cation channel C4 beta), mouse; test: positive allosteric modulators of mouse TRPC4, confirmation, cell-based, second round, Fluo-4, HEK293 TRPC4beta/mu-opioid, 1 µM (AID 2554;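 active = primary screen hit whose fluorescence ratio, in both repeats, exceeds the weak agonist control mean by 3 SD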); settings: DAMGO EC20, Fluo-4 calcium flux, at 1 µM; stronger effect = higher value
[8] = system: TRPC4 beta (transient receptor potential cation channel C4), mouse; test: positive allosteric modulators of mouse TRPC4, confirmation, cell-based, Fluo-4, HEK293 TRPC4beta/mu-opioid (AID 2555;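 active = primary screen hit whose calcium fluorescence ratio, in both repeats, exceeds the weak agonist control mean by 3 SD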); settings: DAMGO EC20, Fluo-4 calcium flux, at 10 µM; stronger effect = higher value
[9] = target: Short transient receptor potential channel 4 (Mus musculus) (UniProt Q9QUQ5); test: inhibitors of mouse TRPC4 channel, confirmation, cell-based, Fluo4, HEK293 TRPC4beta/mu-opioid (AID 2636;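 active = calcium signal cut by more than 3 SD below the full-agonist control yet still positive, in both repeats and the earlier primary screen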); settings: DAMGO, Fluo4 calcium flux, at 10 µM; stronger effect = higher value
[10] = target: Short transient receptor potential channel 4 (Mus musculus) (UniProt Q9QUQ5); test: inhibitors of mouse TRPC4 channel, confirmation, cell-based, second round, Fluo4, HEK293 TRPC4beta/mu-opioid, 1 µM (AID 2637;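 active = calcium signal ratio cut to more than 3 SD under the fully stimulated control mean yet still positive, in both repeats and the primary screen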); settings: Fluo4 calcium flux, DAMGO, at 1 µM; stronger effect = higher value
[11] = target: Short transient receptor potential channel 4 (Mus musculus) (UniProt Q9QUQ5); test: mouse TRPC4 channel inhibitors, dose response, cell-based, HEK293 TRPC4/mu-opioid, Fluo-4 calcium (AID 434942;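 active = primary screen inhibitor hit that blocks the TRPC4 channel at some tested dose, yielding a dose curve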)
[12] = target: Short transient receptor potential channel 6 (Mus musculus) (UniProt Q61143); test: inhibition of mouse TRPC6 channel, confirmation, selectivity assay for TRPC4 inhibitor project, cell-based, HEK293, membrane potential dye, duplicate (AID 434948;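 active = active in primary screen and both duplicates, each dropping signal beyond three positive-control SD with fluorescence still positive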); settings: HEK293 TRPC6, membrane potential dye fluorescence, at 10 µM, stimulated with maximal-effect acetylcholine; stronger effect = higher value
[13] = target: Short transient receptor potential channel 6 (Mus musculus) (UniProt Q61143); test: activation of mouse TRPC6 channel, confirmation, selectivity assay for TRPC4 activator project, cell-based, HEK293, membrane potential dye, duplicate (AID 434950;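 active = membrane potential signal rise above negative control mean plus 3 SD in both duplicates, also active in the earlier TRPC4 screen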;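 also: 0% = buffer only wells and 100% = acetylcholine maximal-effect wells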); settings: HEK293 TRPC6, membrane potential fluorescence, at 10 µM; stronger effect = higher value
[14] = target: Short transient receptor potential channel 6 (Mus musculus) (UniProt Q61143); test: TRPC6 potentiation by TRPC4 potentiator hits, confirmation, selectivity assay for TRPC4 potentiator project, HEK293 cells, membrane potential dye, duplicate (AID 434952;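 active = compound raising the membrane signal above positive-control mean plus 3 SD in both repeats, and a primary screen hit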); settings: HEK293 TRPC6, membrane potential dye fluorescence, at 10 µM, maximal acetylcholine added after compound; stronger effect = higher value
[15] = target: Short transient receptor potential channel 4 (Mus musculus) (UniProt Q9QUQ5); test: calcium flux activators in TRPC4/5HT1a cells, counter-screen for TRPC4 activator project, cell-based, second counter screen, HEK293 TRPC4/5HT1a, Fluo-4 (AID 434977;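 active = calcium signal rise above buffer-control mean plus 5 SD in both duplicates, and also a hit in the primary screen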;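 also: plate controls were assay buffer for no effect and maximal serotonin response for full effect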); settings: Fluo-4 calcium flux, at 10 µM; stronger effect = higher value
[16] = calcium flux inhibitors in TRPC4/5HT1a cells, confirmation, counter-screen for TRPC4 inhibitor project, cell-based, second counter screen, HEK293 TRPC4/5HT1a, Fluo-4 (AID 434978;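 active = primary screen active whose calcium signal fell more than 3 SD beyond the full-serotonin control mean in both duplicate plates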;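 as to outcome: serotonin given first at submaximal then at maximal dose after compound preincubation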); settings: Fluo-4 calcium flux, at 10 µM, serotonin added to trigger calcium flux; stronger effect = higher value
[17] = system: TRPC4 (mouse), co-expressed with 5HT1a in HEK293; test: calcium flux potentiators in TRPC4/5HT1a cells, confirmation, counter-screen for TRPC4 potentiator project, cell-based, second counter screen, HEK293 TRPC4/5HT1a, Fluo-4 (AID 434979;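 active = signal rise over 3 SD above mean of control wells given weak agonist, in both repeats and first screen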); settings: Fluo-4 calcium flux, at 10 µM, serotonin added at its EC20 dose; stronger effect = higher value
[18] = calcium flux activation in mu-opioid HEK293 cells, confirmation, counter-screen for TRPC4 activator project, cell-based, HEK293 mu-opioid receptor line (AID 449723;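 active = hit in primary screen, with calcium signal over 5 SD above buffer well mean in both duplicates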;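 also: counter screen cells carry the mu-opioid receptor alone and lack TRPC4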); settings: Fluo-4 calcium fluorescence, at 10 µM; stronger effect = higher value
[19] = calcium flux enhancement in mu-opioid HEK293 cells, confirmation, counter-screen for TRPC4 allosteric potentiator project, cell-based, HEK293 mu-opioid receptor line (AID 449724;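 active = calcium signal rise more than 3 SD above the low-dose agonist control mean, in both duplicate plates and the primary screen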); settings: Fluo-4 calcium flux, at 10 µM, compound added before EC20 DAMGO stimulus; stronger effect = higher value

Sequence of Short transient receptor potential channel 4 (Mus musculus) (Q9QUQ5 whole entry, looked up): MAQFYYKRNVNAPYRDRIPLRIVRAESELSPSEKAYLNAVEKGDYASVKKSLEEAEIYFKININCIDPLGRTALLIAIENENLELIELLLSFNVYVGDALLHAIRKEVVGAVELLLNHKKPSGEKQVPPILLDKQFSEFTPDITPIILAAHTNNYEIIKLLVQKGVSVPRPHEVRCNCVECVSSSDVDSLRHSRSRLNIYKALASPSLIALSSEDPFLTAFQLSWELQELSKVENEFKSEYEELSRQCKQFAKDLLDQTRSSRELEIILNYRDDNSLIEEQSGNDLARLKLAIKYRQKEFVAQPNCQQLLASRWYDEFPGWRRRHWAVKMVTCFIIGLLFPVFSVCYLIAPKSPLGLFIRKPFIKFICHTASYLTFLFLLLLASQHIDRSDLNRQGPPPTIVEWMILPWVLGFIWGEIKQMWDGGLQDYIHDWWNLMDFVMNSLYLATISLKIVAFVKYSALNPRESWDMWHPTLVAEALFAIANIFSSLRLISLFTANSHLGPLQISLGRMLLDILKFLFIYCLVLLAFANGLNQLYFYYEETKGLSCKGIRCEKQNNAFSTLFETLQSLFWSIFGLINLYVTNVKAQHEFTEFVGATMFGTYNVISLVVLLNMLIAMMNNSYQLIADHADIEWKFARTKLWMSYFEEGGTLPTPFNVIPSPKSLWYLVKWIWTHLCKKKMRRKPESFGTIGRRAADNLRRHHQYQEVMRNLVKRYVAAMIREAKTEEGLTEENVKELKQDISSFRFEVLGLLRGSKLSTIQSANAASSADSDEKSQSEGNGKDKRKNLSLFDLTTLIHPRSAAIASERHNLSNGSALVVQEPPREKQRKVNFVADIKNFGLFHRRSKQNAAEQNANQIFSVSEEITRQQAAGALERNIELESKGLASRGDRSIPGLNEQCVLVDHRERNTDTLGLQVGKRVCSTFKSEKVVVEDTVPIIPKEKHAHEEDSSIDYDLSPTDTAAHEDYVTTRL
Sequence of Short transient receptor potential channel 6 (Mus musculus) (Q61143 whole entry, looked up): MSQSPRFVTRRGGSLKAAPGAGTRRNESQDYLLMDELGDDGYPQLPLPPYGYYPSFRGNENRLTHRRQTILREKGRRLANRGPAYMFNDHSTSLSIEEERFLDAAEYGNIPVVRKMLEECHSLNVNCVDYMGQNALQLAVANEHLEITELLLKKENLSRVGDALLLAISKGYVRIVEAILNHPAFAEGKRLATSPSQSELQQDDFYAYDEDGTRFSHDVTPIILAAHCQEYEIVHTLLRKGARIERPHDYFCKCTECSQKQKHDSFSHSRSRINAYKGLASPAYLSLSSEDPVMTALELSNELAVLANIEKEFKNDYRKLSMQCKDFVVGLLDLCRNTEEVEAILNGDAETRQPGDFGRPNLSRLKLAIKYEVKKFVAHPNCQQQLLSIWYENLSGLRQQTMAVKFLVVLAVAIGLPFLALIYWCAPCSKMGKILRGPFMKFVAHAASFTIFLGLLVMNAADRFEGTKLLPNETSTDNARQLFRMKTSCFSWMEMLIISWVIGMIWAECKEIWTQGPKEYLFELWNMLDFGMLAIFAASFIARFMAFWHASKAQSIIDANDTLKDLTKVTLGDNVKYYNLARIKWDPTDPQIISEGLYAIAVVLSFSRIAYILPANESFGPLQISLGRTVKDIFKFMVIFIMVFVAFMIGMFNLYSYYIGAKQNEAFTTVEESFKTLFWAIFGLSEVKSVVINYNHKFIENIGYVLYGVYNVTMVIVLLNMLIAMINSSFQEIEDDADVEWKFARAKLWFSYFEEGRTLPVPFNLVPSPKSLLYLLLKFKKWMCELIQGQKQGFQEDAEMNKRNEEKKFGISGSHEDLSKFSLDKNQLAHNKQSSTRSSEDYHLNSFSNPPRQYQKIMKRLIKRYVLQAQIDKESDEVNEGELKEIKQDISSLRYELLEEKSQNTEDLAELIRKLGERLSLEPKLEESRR

CCCCCOc1ccc(CSC2=NCCN2)cc1[N+](=O)[O-]
active: inhibition [1] 59% | inhibition [4] 54.9%
inactive: outcome [2] | outcome [3]

CCN(CC)c1ccc2cc(C(N)=O)/c(=N\NC(=O)c3ccncc3)oc2c1
active: inhibition [1] 70.5% | activity change, negative = inhibition [2] 31.7% | signal change vs control [3] -52%
inactive: outcome [4]

O=C(NNS(=O)(=O)c1ccc(Cl)cc1)C1CCN(Cc2ccccc2)CC1
inactive: outcome [1] | outcome [2]
active: signal change vs control [3] -4% | inhibition [4] 77.8%

COc1ccc(N/C(C)=C2/C(=O)C(=O)N(CCO)C2c2ccc(Br)cc2)cc1 (configuration not stated)
active: activation [5] 289% | potentiation [7] 141% | activation [13] 31.5% | activation [15] 57.5% | potentiation [17] 60.7%
inactive: outcome [6] | outcome [8] | outcome [9] | outcome [10] | outcome [11] | outcome [12] | outcome [14] | outcome [16] | outcome [18] | outcome [19]

CC1Cc2ccccc2N1C(=O)CSc1nc2c(c(=O)n(C)c(=O)n2C)n1Cc1ccccc1 (configuration not stated)
inactive: outcome [6] | outcome [8] | outcome [10] | outcome [12] | outcome [14] | outcome [18] | outcome [19]
active: activation [5] 320% | potentiation [7] 65% | inhibition [9] 83% | activation [13] 37.5% | activation [15] 85.8% | inhibition [16] 11.2% | potentiation [17] 18.8%

COc1ccc(CNC(=O)c2cc3c(=O)n4ccccc4nc3n(CC3CCCO3)c2=N)cc1 (configuration not stated)
inactive: outcome [1] | outcome [4]
active: activity change, negative = inhibition [2] -15.8% | signal change vs control [3] 32%

C=C(C)c1cccc(C(C)(C)NC(=O)NCCN(CC)CC)c1
active: activity change, negative = inhibition [2] 1.45% | inhibition [4] 54.4%
inactive: outcome [1] | outcome [3]

CCOC(=O)N1CCN(C(=O)c2ccc3c(c2)N(Cc2ccc(C)cc2)CCS3)CC1
active: activity change, negative = inhibition [2] 0.69% | signal change vs control [3] 307%
inactive: outcome [1] | outcome [4]

Cn1c(=NC(=O)c2cnccn2)sc2ccccc21
active: activity change, negative = inhibition [2] -25.3% | signal change vs control [3] 24.5%
inactive: outcome [1] | outcome [4]
